For experiment [1], the target named is Protein phosphatase methylesterase 1 (Homo sapiens) (UniProt Q9Y570). The experiment in a line: human PME-1 methylesterase inhibition confirmation – biochemical, fluorescence polarization, FP-Rh probe, triplicate (AID 2171).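 Note: 0% = enzyme with DMSO and 100% = wells lacking PME-1.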 Conditions: recombinant PME-1, FP-Rh probe fluorescence polarization; at 5.9 µM; stronger effect = higher value. In general terms: Polarisation of emitted light reports the rotation of a fluorescent probe.
Protein phosphatase methylesterase 1 (Homo sapiens), sequence (Q9Y570 whole entry, looked up): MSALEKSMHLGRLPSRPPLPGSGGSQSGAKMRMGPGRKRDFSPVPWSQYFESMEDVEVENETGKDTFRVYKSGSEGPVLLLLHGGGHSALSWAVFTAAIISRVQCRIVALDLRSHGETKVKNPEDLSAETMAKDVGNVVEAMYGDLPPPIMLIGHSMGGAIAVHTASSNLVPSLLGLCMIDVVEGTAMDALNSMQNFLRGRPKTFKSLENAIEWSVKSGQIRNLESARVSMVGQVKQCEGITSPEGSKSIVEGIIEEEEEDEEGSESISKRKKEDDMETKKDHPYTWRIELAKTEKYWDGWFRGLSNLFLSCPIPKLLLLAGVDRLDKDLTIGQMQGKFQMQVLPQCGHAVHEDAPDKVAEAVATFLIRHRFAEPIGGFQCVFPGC

Experiment [2] is described as follows: suppression of KLF5 promoter-driven luciferase – DLD-1 cells, luminescence, confirmation (AID 1834;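 active = inhibition above a set limit taken from the earlier primary screen, cut at about 63% in these data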;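 note: 0% = DMSO wells and 100% = LY294002 at 200 µM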). As to conditions: DLD-1 KLF5 promoter firefly luciferase reporter, at 4 µM, stronger effect = higher value. In general terms: In a reporter assay the amount or activity of a reporter protein is the signal.
Experiment [3] in a line: IEC-6 intestinal cell killing – luminescence, triplicate, cytotoxicity control for KLF5 inhibitor project (AID 1905; in the data active = inhibition above about 23%;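 note: cells exposed to compounds for 48 hours before viability read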). As to conditions: IEC-6 rat intestinal cells, viability luminescence; at 4 µM; stronger effect = higher value.
Experiment [4] has as its target Nuclear receptor coactivator 3 (Homo sapiens) (UniProt Q9Y6Q9). The experiment can be described thus: NCOA3 GAL4-fusion reporter inhibition – cell-based, luminescence, quadruplicate, confirmation (AID 588792;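 active = mean inhibition over 43.08%, the solvent-only control mean plus 3 SD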;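 note: 0% = DMSO treated cells and 100% = gossypol at 36 µM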). Conditions: HEK293 GAL4-SRC3 luciferase reporter, at 3.6 µM, stronger effect = higher value.
The subject of experiment [5] is transactivating tegument protein VP16 (Human herpesvirus 1), Gal4-VP16 luciferase reporter. The experiment can be described thus: repression of VP16-driven luciferase reporter – cell-based, luminescence, high throughput, counter-screen for SRC3 inhibitor project (AID 588794; in the data active = inhibition above about 30%). As to conditions: mammalian cells, at 3.6 µM, stronger effect = higher value.
Experiment [6] concerns the target Nuclear receptor coactivator 1 (Homo sapiens) (UniProt Q15788). The experiment in a line: NCOA1 GAL4-fusion reporter inhibition – cell-based, luminescence, quadruplicate, confirmation (AID 588820;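 active = mean inhibition above 46.68%, the untreated control wells mean plus 3 SD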;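 note: 0% = DMSO wells and 100% = gossypol 36 µM treated wells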). As to conditions: HEK293 GAL4-SRC1 luciferase reporter, at 3.6 µM, stronger effect = higher value.
The nature of experiment [7]: repression of VP16-driven luciferase reporter – cell-based, luminescence, high throughput, counter-screen for SRC1 inhibitor project (AID 588824; in the data active = inhibition above about 25%). Conditions: cell-based VP16 transactivation luciferase luminescence; at 3.6 µM; stronger effect = higher value.
Experiment [8] has as its target Photoreceptor-specific nuclear receptor (Homo sapiens) (UniProt Q9Y5X4). The experiment can be described thus: retest of NR2E3-NCOR disrupting agonists – cell-based, luminescence, CHO-S two-hybrid, confirmation (AID 624378;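 active = average inhibition above a cutoff equal to the mean inhibition of all tested compounds plus one SD, cut at about 70% in these data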;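 note: 0% = DMSO in NR2E3 cells and 100% = DMSO in cells lacking NR2E3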). As to conditions: CHO-S mammalian two-hybrid NR2E3-NCOR, luciferase luminescence; at 3.98 µM; stronger effect = higher value.
A short description of experiment [9]: nonselective effects on VP16 transactivation – cell-based, luminescence, CHO-S, high throughput, counter-screen for NR2E3 agonist project, confirmation (AID 624379;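 active = mean inhibition above a cutoff equal to the average over all tested compounds plus one standard deviation, cut at about 70% in these data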;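 note: 0% = DMSO with VP16-transfected cells and 100% = DMSO with cells lacking VP16; higher means less reporter light so more repression of VP16 activity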). As to conditions: CHO-S GAL4-VP16 luciferase reporter, at 3.98 µM, stronger effect = higher value. Background: A counterscreen serves to expose hits that act by an unwanted route or on another target.
Experiment [10] in a line: StAR promoter reporter inhibitors, counter-screen for LRH-1 inverse agonist project, cell-based, luminescence, high throughput (AID 651611; in the data active = inhibition above about 28%). As to conditions: StAR promoter luciferase reporter counterscreen, at 3.6 µM, stronger effect = higher value.
The target of experiment [11] is Nuclear receptor subfamily 5 group A member 2 (Homo sapiens) (UniProt O00482). The experiment in a line: NR5A2 activity suppression in reporter cells – cell-based, luminescence, confirmation (AID 651613; in the data active = inhibition above about 42%;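 note: HEK293T cells co-transfected with LRH-1 and StAR promoter luciferase reporter; 0% = vehicle wells and 100% = parental cells lacking receptor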). As to conditions: cell-based LRH-1 luciferase reporter, inverse agonism; at 3.6 µM; stronger effect = higher value.
Nuclear receptor subfamily 5 group A member 2 (Homo sapiens), sequence (O00482 whole entry, looked up): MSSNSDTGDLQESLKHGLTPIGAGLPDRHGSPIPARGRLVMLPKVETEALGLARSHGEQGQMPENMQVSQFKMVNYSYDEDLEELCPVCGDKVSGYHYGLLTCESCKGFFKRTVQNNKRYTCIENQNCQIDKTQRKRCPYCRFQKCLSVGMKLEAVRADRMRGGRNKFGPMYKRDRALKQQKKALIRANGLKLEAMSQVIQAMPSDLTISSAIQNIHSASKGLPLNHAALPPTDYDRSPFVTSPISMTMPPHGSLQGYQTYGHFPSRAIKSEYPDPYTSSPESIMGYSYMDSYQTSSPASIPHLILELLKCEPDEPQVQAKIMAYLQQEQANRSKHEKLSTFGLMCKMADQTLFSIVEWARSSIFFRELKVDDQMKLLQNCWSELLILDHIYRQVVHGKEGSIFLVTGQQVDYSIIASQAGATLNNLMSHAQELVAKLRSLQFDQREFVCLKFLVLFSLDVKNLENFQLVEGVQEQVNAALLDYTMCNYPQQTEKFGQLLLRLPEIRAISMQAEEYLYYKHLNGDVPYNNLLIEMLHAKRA
In experiment [12] the target is Steroidogenic factor 1 (Homo sapiens) (UniProt Q13285). The experiment in a line: inverse agonism at SF1 nuclear receptor – cell-based, luminescence, high throughput, counter-screen for LRH-1 inverse agonist project (AID 651614; in the data active = inhibition above about 44%;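 note: cells cotransfected with StAR promoter reporter and SF1 expression vector; 0% = vehicle on cells with receptor and 100% = vehicle on cells lacking receptor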). Conditions: cell-based SF1 luciferase reporter, at 3.6 µM, stronger effect = higher value.
Steroidogenic factor 1 (Homo sapiens), sequence (Q13285 whole entry, looked up, the tested form may be a part): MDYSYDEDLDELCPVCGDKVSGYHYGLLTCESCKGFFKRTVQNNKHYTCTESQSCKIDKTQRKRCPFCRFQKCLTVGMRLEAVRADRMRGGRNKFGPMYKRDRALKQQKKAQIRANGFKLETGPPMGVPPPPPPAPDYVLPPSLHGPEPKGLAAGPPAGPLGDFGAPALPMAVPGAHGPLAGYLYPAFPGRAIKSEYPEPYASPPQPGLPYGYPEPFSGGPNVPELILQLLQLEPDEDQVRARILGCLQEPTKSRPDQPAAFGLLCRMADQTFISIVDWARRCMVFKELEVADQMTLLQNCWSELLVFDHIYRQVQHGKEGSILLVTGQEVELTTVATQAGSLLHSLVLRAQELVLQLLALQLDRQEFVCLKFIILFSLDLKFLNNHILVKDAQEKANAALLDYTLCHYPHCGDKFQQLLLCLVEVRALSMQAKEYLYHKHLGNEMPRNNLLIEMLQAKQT
The nature of experiment [13]: compounds suppressing VP16-driven luciferase signal – cell-based, luminescence, high throughput, counter-screen for LRH-1 inverse agonist project (AID 651615; in the data active = inhibition above about 33%). As to conditions: Gal4-VP16 luciferase reporter cells, at 3.6 µM, stronger effect = higher value.
Experiment [14] in a line: VP16-driven transactivation reporter suppression – cell-based, luminescence, HEK293, counter-screen for COUP-TFII antagonist project (AID 687007; in the data active = inhibition above about 13%). Conditions: HEK293 Gal4-VP16 luciferase reporter, at 8.5 µM, stronger effect = higher value.
Experiment [15] addresses COUP transcription factor 2 (Homo sapiens) (UniProt P24468). The experiment can be described thus: retest of COUP-TFII reporter suppressors – cell-based, luciferase reporter, HEK293, triplicate, confirmation (AID 687008;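 active = mean inhibition over three repeats above a set limit taken from the earlier primary screen, cut at about 38% in these data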;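 note: 100% = cells given the luciferase reporter alone without the COUP-TF2 vector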). Conditions: HEK293 NGFI-A luciferase reporter, luminescence; at 8.5 µM; stronger effect = higher value.
The nature of experiment [16]: reduced OD of T4-infected AddAB+ E. coli – absorbance, E. coli V3065, T4 phage, triplicate, AddAB inhibitor project, confirmation (AID 488942;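 active = mean inhibition above a set limit taken from the earlier primary screen, cut at about 13% in these data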;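 note: higher means less bacterial growth since AddAB block lets phage replicate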). As to conditions: E. coli V3065 expressing H. pylori AddAB, at 11.9 µM, stronger effect = higher value.
A short description of experiment [17]: reduced OD of phage-infected RecBCD+ V66 E. coli – absorbance, mutant T4 phage, counter-screen for AddAB inhibitor project (AID 488955;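 active = mean inhibition above the mean of solvent-only control wells plus 3 SD, cut at about 4% in these data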;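 note: optical density read after an 18 h incubation at 37 °C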). As to conditions: OD growth, at 11.9 µM, stronger effect = higher value.
Experiment [18] is described as follows: bacterial growth inhibitors – absorbance, counter-screen for AddAB inhibitor project, confirmation (AID 488956; in the data active = inhibition above about 25%). Conditions: bacterial viability, absorbance (AddAB counterscreen); at 11.9 µM; stronger effect = higher value.
Experiment [19] addresses Platelet-activating factor acetylhydrolase (Homo sapiens) (UniProt Q13093). The experiment can be described thus: inhibition of plasma PAF acetylhydrolase – biochemical, fluorescence polarization, human, confirmation (AID 463230;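 active = mean inhibition of the triplicate above the hit cutoff set for the earlier primary screen, cut at about 25% in these data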;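 note: 0% = enzyme with DMSO and 100% = wells lacking pPAFAH enzyme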). Conditions: recombinant pPAFAH, FP-Rh probe fluorescence polarization; at 3.39 µM; stronger effect = higher value.
For experiment [20], the target named is Protein-arginine deiminase type-4 (Homo sapiens) (UniProt Q9UM07). The experiment can be described thus: protein arginine deiminase 4 blockade, retest – biochemical, fluorescence polarization, confirmation (AID 488796;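 active = mean inhibition across replicates above the hit cutoff set by the earlier primary screen, cut at about 15% in these data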;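 note: inhibitors block active-site labeling by the probe so polarization falls; 0% = PAD4 with probe and DMSO and 100% = probe without PAD4 enzyme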). Conditions: recombinant PAD4, RCA probe fluorescence polarization; at 6.36 µM; stronger effect = higher value.

A number with no mark means an inactive call. The list shows a part of the results. Activity calls are given as the source filed them.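 Rule for the calls, unless noted: active = inhibition above the hit cutoff set in the earlier primary screen (cut at about 27% in these data); inactive = the rest.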

Nuclear receptor coactivator 3 (Homo sapiens), sequence (Q9Y6Q9 whole entry, looked up, the tested form may be a part): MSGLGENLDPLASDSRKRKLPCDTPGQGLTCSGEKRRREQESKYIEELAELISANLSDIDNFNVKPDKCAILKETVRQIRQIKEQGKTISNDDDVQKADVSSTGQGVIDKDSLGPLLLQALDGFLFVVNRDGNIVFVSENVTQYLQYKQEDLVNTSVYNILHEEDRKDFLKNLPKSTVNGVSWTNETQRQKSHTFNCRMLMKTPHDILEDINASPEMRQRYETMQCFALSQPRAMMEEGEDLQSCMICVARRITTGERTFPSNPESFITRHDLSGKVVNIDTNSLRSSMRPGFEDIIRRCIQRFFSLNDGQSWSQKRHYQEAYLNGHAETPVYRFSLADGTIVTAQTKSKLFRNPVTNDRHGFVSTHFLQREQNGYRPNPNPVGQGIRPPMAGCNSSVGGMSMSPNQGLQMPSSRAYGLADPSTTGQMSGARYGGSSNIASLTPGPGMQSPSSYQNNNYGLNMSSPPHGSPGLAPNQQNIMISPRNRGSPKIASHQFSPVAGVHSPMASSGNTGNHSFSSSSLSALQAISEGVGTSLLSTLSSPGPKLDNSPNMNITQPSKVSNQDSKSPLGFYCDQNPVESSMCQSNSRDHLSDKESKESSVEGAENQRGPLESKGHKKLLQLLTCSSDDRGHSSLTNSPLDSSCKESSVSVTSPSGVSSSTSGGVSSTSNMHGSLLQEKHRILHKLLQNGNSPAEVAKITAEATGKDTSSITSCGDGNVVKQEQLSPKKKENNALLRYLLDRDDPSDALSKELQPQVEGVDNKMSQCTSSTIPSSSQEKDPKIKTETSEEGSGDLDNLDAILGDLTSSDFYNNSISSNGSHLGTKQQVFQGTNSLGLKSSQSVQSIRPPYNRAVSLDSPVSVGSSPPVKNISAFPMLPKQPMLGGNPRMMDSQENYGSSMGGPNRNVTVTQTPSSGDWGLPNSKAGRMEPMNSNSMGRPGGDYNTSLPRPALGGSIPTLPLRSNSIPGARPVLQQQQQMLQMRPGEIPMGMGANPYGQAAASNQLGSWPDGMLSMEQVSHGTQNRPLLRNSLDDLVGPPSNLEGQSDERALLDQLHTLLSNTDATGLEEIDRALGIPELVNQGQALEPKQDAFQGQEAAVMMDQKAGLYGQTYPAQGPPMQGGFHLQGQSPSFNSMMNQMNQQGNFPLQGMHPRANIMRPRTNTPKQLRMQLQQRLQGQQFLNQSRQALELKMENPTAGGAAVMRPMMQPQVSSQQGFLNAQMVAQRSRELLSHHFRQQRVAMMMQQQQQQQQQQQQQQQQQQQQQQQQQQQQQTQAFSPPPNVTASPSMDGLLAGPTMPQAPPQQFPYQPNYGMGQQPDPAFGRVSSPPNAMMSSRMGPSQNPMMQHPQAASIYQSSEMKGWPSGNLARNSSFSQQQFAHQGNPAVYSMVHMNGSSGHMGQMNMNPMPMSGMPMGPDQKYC
COUP transcription factor 2 (Homo sapiens), sequence (P24468 whole entry, looked up): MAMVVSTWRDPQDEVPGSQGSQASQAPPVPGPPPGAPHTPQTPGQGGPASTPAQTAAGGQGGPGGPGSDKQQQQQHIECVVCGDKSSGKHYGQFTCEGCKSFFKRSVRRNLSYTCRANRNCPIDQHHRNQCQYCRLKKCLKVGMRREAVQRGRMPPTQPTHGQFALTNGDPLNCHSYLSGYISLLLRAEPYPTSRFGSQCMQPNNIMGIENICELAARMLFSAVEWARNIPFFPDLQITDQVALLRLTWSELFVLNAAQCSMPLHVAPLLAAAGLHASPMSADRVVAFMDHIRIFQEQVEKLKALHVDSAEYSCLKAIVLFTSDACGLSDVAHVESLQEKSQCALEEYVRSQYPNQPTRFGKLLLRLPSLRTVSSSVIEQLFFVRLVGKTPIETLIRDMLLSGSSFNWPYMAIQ
Nuclear receptor coactivator 1 (Homo sapiens), sequence (Q15788 whole entry, looked up, the tested form may be a part): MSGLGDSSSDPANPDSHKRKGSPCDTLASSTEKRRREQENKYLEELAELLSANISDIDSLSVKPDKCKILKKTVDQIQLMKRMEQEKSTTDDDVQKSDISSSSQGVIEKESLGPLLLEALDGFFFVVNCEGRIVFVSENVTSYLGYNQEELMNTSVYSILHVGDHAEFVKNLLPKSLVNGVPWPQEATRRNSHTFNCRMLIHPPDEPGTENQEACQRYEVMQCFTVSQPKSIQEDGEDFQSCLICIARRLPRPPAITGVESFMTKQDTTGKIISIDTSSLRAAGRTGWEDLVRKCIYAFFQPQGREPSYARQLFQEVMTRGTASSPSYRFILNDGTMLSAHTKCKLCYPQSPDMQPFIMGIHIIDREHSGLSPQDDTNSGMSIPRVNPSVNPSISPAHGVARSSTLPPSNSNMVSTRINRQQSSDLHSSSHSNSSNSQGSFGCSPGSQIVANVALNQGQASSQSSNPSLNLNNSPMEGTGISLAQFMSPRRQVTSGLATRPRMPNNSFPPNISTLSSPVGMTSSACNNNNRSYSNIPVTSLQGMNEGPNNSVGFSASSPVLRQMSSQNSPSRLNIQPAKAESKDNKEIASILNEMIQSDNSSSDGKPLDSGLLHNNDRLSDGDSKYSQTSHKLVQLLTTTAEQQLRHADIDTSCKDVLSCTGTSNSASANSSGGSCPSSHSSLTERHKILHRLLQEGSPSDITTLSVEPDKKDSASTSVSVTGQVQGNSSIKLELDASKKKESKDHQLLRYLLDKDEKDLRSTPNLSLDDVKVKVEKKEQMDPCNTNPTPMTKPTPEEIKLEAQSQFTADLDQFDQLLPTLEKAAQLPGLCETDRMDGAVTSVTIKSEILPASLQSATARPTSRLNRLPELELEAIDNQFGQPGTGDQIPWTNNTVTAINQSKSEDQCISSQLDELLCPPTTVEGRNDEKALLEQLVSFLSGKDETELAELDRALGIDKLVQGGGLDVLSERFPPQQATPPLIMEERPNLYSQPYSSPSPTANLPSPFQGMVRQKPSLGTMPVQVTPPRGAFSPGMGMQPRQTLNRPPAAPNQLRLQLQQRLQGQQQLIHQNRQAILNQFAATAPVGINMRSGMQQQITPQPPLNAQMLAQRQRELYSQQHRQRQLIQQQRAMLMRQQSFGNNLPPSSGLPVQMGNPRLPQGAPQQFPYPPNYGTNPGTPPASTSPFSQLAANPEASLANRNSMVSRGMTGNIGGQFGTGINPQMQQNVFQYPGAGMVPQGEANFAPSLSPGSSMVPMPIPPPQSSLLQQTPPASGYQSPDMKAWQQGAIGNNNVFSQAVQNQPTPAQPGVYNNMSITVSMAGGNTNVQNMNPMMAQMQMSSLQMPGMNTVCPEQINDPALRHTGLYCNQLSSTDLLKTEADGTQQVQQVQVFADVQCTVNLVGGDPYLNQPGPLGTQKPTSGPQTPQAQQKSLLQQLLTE
Photoreceptor-specific nuclear receptor (Homo sapiens), sequence (Q9Y5X4 whole entry, looked up): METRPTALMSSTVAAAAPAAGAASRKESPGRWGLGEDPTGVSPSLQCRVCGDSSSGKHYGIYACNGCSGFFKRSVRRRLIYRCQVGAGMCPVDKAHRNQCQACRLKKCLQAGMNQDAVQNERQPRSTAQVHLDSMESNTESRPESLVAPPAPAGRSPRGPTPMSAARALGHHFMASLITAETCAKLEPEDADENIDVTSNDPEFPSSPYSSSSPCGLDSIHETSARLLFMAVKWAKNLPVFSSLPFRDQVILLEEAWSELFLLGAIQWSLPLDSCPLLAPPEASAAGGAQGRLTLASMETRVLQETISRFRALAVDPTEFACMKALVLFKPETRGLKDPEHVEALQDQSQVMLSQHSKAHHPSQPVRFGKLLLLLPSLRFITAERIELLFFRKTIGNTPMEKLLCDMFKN

Take `O=P(CCl)(Nc1ccccc1)C(Cl)(Cl)Cl` (stereo unspecified): the inhibition in experiment [1] was 45.2% (active).
On to `NC(Cc1cc(O)c(O)cc1O)C(=O)O` (stereo unspecified), for which the inhibition in experiment [1] is 69.4% (active).
Turning to `CCCCCCCCCCCCn1ccc(=N)cc1`, the inhibition was 62.6% (active) in [2]; 46.8% (active) in experiment [3]; 67.6% (active) in [4]; 78.8% (active) in experiment [5]; 53.8% (active) in [6]; 78.9% (active) in experiment [7]. Besides, the inhibition in experiment [8] was 99.7% (active); in experiment [9] it was 86.7% (active); in [10] it was 74.4% (active); in experiment [11], 101% (active); in [12], 92.7% (active); in experiment [13], 89.8% (active). Also, the values for the inhibition in experiment [14] and in experiment [15] were 14.2% (active) and 76.4% (active), respectively.
Regarding `Cn1ncnc2c(=O)n(C)c(=O)nc1-2`, the inhibition is 43.2% (active) in experiment [1]; 76.9% (active) in experiment [10]; 92.6% (active) in experiment [11]; 84.3% (active) in [12]; 87.6% (active) in experiment [13].
For `CN(C)S(=O)(=O)c1cc(C(=O)N2CCC(C(=O)O)(c3ccccc3)CC2)ccc1Cl`, the inhibition in experiment [16] is 85.5% (active); in experiment [17] it was 1.24%; in [18], 26.1% (active).
For `NP(=O)(OCC(F)(F)F)Oc1ccc(Cl)cc1` (stereo unspecified), the inhibition in [1] is 30.6% (active).
As for `Cc1ccc(C(O)P(=O)(Oc2ccccc2)Oc2ccccc2)cc1` (stereo unspecified), the inhibition in experiment [1] was 59.9% (active).
Still for that read-out and setting: with `CN(C)C1(c2nnnn2CCOC(=O)Nc2ccc(Cl)cc2)CCCCC1` the figure was 25%; with `O=C(CN1CC=C(c2ccccc2)CC1)Nc1c(Cl)cccc1Cl`, 28.2% (active).
Turning to `O=c1[nH]c(=S)[nH]c(O)c1N=Nc1ccc(S(=O)(=O)N2CCc3ccccc32)cc1`, the inhibition in [1] was 46% (active); in experiment [10], 35% (active); in [11], 49.8% (active); in experiment [12], 47.9% (active); in experiment [13] it was 7.96%.
As to `CC(=NCc1ccc2c(c1)OCO2)c1c(O)n(-c2ccccc2)c(=O)[nH]c1=O`, the inhibition in experiment [4] is -6%; in experiment [5], 13.8%.
Take `Cc1nn(-c2ccccc2)c(C)c1NC(=O)COC(=O)Cc1ccccc1`: the inhibition in experiment [19] was 43.1% (active).
As to `COc1ccccc1C1=NCc2nnc(CSC)n2-c2ccc(Cl)cc21`, the inhibition in experiment [20] was 12.9%.
Turning to `C[n+]1c(-c2ccccc2)c2cc(N)ccc2c2ccc(N)cc21`, the inhibition in experiment [1] is 83.5% (active).
Regarding `O=P(Oc1ccccc1)(Oc1ccccc1)C(O)c1ccccc1` (stereo unspecified), in experiment [1], the inhibition is 78.1% (active).
As to `C=C1C(C)C2C(Cc3ccccc3)NC(=O)C23OC(=O)/C=C/C(O)CCCC(C)C/C=C/C3C1O` (stereo unspecified), the results for the inhibition in experiment [4] and in experiment [5] were 10.6% and 22.1%, respectively.

The inhibition is the change of the read-out against control, counted positive when it falls.
